Measurements reported in PubChem BioAssay AID1259399 (Fisher Drug Discovery Resource Center, 2018).
Hit rate of the full screen: of about 160,000 compounds, about 240 (0.15%) were called active. This is one part of a sample in which actives are shown more often than they occur. Values without a mark were called inactive. No stated cut-off is given here; in the data, active means inhibition above about 40%; inactive means the rest.

Molecular target: Cyclic GMP-AMP synthase (Mus musculus) (UniProt Q8C6L5)
Sequence (Q8C6L5 whole entry, looked up): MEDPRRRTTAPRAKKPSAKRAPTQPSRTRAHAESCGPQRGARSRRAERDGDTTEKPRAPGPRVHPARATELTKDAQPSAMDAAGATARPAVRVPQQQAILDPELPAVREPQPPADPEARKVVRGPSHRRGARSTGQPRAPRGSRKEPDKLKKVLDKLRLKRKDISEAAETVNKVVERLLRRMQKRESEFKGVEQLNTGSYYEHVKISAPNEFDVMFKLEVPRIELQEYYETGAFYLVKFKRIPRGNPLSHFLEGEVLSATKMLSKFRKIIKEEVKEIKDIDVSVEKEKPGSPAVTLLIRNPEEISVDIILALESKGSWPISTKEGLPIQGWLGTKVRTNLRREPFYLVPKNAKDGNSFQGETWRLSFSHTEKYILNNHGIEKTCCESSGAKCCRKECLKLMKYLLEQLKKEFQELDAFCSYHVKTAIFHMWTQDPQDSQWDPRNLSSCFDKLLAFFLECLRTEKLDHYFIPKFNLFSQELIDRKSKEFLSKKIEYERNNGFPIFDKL
Assay: cyclic GMP-AMP synthase inhibitors, mouse, primary biochemical chemiluminescence (AID 1259399);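 further: 0% = negative control wells and 100% = reference inhibitor with no enzyme activity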
Settings: recombinant cGAS, Kinase-Glo ATP depletion luminescence; at 12.5 µM; active compounds read high

| SMILES | inhibition |
| --- | --- |
| Cc1ccc(C)c(CN2CCN(c3nc4c(c(=O)[nH]c(=O)n4C)n3CCC(C)C)CC2)c1 | -1.17% |
| CCc1nc2c(OCCOc3ccc(F)cc3)cccn2c1N(C)C(C)=O | -2.77% |
| COc1ccc(CC(=O)NNC(=O)c2cccn(Cc3ccc(F)cc3)c2=O)cc1 | -6.25% |
| N#CC1C(=N)Oc2c(c(=O)oc3ccccc23)C12C(=O)Nc1ccc(Br)cc12 (centres undefined) | -4.42% |
| Cc1ccccc1Cc1nc2c(c(=O)[nH]1)CN(C(=O)Cc1ccc(F)cc1)CC2 | -2.79% |
| CCCOc1nn(CCC)cc1C(=O)Nc1nccs1 | -6.36% |
| Cc1oc(-c2ccc(C(F)(F)F)cc2)nc1CN(C)CC1COc2ccccc2O1 (centres undefined) | -4.73% |
| Cc1ccc(-c2nc3cc(C)ccn3c2NC(=O)CC(C)C)cc1 | -7.17% |
| COc1ccccc1NC(=O)c1ccc(-n2nc(-c3ccc(Cl)cc3)cc2N)cc1 | -3.87% |
| CCc1nc2ccc(C(=O)N(C)Cc3ccccc3)cn2c1N(C)C(=O)c1cccc(OC)c1 | -0.76% |
| CCCS(=O)(=O)N1CCN(c2ccc(C)nn2)CC1 | -8.23% |
| Cc1cc(=O)[nH]c(SCc2cc(-c3ccco3)on2)c1C#N | 9.2% |
| CC(C)c1nnsc1C(=O)N1CCC2(CC1)C(=O)NCCN2C | -8.76% |
| CCn1c(=NC(=O)Cc2ccc(C)c(C)c2)sc2cc3c(cc21)OCCO3 | -9.59% |
| O=C1c2ccccc2C(=O)c2cc(Sc3ccccc3)ccc21 | -6.93% |
| Cc1cc(=O)[nH]c(SCC(N)=O)c1C#N | 71.9% (active) |
| C=CCN1C(=O)C2(CC(=O)N(CCc3cccc(OC)c3)C2=O)c2cc(OC)ccc21 (centres undefined) | -2.01% |
| O=C1OC(C[N+](=O)[O-])C(Cl)=C1Oc1ccccc1 (centres undefined) | 22.9% |
| O=C(O)CN1C(=O)/C(=C\c2cccc(Cl)c2Cl)SC1=S | 6.94% |
| CCOc1c(Br)cc(Br)cc1CNCC(=O)N1CCCC1 | -7% |
| COCCCN(CC(=O)N1CCc2sccc2C1c1ccc(C)cc1)C(=O)c1ccc(C)c([N+](=O)[O-])c1 (centres undefined) | -4.86% |
| CC(=O)N(CCN(C)C)c1nc2cc3c(cc2s1)OCO3 | 1.62% |
| CCc1cc2c(=O)c(-c3ccc4c(c3)OCO4)c(C)oc2cc1OC1OC(CO)C(O)C(O)C1O (centres undefined) | -6.86% |
| CC1(C(=O)Nc2cccc3cccnc23)CCN1C(=O)Cc1ccccc1Cl (centres undefined) | -5.18% |
